What is called inhibition is the drop in the measured response relative to a control, in per cent.

Assay [1] deals with 5'-AMP-activated protein kinase catalytic subunit alpha-2 (Homo sapiens) (UniProt P54646). The conditions noted are these: at 1 µM.
In assay [2] the target is T1, NUAK family SNF1-like kinase 1 (Homo sapiens) (UniProt O60285).
T1 sequence (whole entry): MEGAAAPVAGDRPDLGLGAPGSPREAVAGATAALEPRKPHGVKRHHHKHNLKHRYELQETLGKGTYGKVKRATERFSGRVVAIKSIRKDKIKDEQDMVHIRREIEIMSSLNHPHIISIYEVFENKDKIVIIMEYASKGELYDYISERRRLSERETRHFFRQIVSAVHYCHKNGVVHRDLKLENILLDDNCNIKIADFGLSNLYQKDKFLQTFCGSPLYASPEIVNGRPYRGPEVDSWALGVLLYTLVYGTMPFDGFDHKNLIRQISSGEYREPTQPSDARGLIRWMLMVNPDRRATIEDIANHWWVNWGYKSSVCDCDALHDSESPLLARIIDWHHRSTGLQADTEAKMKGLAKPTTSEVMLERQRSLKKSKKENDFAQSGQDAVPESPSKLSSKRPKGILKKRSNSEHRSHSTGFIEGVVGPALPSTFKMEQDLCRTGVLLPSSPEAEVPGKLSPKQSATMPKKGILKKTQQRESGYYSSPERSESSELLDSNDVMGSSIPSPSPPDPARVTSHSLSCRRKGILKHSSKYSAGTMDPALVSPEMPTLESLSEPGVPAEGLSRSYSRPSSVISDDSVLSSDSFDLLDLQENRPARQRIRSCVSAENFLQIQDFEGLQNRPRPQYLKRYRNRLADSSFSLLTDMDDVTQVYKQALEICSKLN
As to conditions: at 0.1 µM.

Assay [3] has as its target T1, NUAK family SNF1-like kinase 1 (Homo sapiens). As to conditions: at 1 µM.
Assay [4] has as its target T2, Serine/threonine-protein kinase BRSK1 (Homo sapiens) (UniProt Q8TDC3).
T2 sequence (whole entry): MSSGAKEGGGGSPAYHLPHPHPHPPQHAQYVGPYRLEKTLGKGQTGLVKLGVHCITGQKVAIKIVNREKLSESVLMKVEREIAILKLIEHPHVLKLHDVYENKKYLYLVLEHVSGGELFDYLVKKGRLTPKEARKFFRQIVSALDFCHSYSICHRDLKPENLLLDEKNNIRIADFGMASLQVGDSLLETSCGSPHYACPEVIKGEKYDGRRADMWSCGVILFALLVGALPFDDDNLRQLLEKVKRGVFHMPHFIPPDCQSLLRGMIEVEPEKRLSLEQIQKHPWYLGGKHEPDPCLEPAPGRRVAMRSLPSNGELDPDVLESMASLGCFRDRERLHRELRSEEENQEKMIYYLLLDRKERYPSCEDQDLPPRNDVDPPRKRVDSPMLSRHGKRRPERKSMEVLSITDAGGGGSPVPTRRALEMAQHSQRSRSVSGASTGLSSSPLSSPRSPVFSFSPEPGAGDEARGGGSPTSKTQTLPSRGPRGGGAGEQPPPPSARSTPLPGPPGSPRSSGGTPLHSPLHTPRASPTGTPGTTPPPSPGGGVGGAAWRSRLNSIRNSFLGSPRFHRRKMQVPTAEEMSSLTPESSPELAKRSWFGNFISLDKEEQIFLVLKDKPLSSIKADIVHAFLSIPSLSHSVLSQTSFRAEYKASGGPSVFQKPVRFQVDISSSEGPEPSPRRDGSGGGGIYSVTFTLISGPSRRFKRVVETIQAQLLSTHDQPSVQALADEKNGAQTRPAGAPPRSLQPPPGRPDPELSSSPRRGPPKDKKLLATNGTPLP
As to conditions: at 0.1 µM.

Assay [5] deals with T2, Serine/threonine-protein kinase BRSK1 (Homo sapiens). The conditions noted are these: at 1 µM.
Assay [6] addresses T3, Serine/threonine-protein kinase BRSK2 (Homo sapiens) (UniProt Q8IWQ3).
T3 sequence (whole entry): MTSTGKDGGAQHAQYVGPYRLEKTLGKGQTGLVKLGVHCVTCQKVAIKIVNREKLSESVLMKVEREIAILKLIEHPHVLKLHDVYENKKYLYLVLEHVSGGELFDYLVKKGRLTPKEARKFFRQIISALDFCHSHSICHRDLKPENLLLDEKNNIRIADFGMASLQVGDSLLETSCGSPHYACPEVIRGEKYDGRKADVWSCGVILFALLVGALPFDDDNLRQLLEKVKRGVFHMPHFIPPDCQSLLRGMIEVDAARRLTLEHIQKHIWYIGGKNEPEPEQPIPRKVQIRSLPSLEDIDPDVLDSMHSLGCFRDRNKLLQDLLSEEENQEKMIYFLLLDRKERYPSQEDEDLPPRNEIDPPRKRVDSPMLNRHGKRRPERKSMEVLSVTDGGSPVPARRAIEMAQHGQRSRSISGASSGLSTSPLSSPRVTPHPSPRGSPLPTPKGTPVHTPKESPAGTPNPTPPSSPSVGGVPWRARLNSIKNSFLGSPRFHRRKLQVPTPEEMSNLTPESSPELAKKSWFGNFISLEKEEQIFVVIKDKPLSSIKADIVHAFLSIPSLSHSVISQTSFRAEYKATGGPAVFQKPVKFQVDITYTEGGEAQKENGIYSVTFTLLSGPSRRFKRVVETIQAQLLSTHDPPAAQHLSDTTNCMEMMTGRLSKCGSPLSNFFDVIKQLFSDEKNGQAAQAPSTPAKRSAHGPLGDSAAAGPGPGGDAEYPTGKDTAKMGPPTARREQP
The conditions noted are these: at 0.1 µM.

In assay [7] the target is T3, Serine/threonine-protein kinase BRSK2 (Homo sapiens). The conditions noted are these: at 1 µM.
Assay [8] deals with Calcium/calmodulin-dependent protein kinase type 1D (Homo sapiens) (UniProt Q8IU85). As to conditions: at 0.1 µM.
Sequence of Calcium/calmodulin-dependent protein kinase type 1D (Homo sapiens) (Q8IU85 whole entry, looked up): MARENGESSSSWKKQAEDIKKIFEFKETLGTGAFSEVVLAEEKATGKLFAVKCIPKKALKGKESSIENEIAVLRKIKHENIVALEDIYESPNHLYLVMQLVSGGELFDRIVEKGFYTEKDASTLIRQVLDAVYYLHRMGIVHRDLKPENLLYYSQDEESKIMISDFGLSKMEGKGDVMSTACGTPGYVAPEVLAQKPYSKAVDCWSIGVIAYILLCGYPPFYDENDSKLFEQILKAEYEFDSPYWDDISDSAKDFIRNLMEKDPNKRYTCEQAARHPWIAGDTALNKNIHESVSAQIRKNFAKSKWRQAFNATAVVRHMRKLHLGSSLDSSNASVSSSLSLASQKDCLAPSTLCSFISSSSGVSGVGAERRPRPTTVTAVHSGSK
Assay [9] shares this target. The conditions noted are these: at 1 µM.
Assay [10] deals with Calcium/calmodulin-dependent protein kinase type II subunit alpha (Homo sapiens) (UniProt Q9UQM7). As to conditions: at 0.1 µM.
Sequence of Calcium/calmodulin-dependent protein kinase type II subunit alpha (Homo sapiens) (Q9UQM7 whole entry): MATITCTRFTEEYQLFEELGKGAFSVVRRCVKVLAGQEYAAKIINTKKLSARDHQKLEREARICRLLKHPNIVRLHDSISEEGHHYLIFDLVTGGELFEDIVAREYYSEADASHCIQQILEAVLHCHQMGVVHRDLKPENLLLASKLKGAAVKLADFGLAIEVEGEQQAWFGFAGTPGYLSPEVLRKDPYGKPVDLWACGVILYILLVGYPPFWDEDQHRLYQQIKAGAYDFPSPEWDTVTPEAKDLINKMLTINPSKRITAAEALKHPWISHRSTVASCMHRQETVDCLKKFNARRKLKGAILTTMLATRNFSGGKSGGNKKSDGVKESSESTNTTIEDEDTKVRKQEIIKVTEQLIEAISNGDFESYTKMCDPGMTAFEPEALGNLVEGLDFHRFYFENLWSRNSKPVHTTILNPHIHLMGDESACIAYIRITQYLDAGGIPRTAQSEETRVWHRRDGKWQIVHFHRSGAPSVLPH
The target is the same in assay [11]. As to conditions: at 1 µM.
Assay [12] concerns the target Calcium/calmodulin-dependent protein kinase type II subunit delta (Homo sapiens) (UniProt Q13557). As to conditions: at 0.1 µM.
Assay [13] has the same target. As to conditions: at 1 µM.
The target in assay [14] is T4, Calcium/calmodulin-dependent protein kinase type IV (Homo sapiens) (UniProt Q16566).
T4 sequence (whole entry): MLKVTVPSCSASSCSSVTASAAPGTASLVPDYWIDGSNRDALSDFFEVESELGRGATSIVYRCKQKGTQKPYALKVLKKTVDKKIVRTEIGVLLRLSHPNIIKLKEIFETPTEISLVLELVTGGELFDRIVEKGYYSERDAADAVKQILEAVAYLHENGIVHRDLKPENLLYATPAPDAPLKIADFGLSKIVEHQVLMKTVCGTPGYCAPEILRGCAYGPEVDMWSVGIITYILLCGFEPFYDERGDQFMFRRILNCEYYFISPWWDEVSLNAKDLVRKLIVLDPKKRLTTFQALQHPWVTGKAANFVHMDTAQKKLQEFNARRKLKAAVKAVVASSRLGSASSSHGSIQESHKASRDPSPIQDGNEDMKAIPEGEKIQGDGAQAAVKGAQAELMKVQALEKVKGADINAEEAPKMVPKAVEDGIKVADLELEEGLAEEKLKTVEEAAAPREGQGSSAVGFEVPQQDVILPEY
The conditions noted are these: at 0.1 µM.

Assay [15] deals with T4, Calcium/calmodulin-dependent protein kinase type IV (Homo sapiens). As to conditions: at 1 µM.
Assay [16] addresses T5, Serine/threonine-protein kinase Chk1 (Homo sapiens) (UniProt O14757).
T5 sequence (whole entry): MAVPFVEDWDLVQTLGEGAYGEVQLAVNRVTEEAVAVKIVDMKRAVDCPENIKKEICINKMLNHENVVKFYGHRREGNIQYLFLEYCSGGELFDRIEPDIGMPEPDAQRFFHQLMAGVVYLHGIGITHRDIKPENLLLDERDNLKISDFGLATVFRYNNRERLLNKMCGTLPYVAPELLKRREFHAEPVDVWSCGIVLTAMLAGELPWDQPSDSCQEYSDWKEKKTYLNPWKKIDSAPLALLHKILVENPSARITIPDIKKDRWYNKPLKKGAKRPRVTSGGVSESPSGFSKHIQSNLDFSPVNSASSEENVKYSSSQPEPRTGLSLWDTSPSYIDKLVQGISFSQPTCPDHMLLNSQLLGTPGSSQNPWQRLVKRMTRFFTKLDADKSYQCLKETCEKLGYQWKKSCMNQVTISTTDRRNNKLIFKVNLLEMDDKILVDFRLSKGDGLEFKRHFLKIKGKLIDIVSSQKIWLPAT
As to conditions: at 0.1 µM.

The target in assay [17] is T5, Serine/threonine-protein kinase Chk1 (Homo sapiens). As to conditions: at 1 µM.
The target of assay [18] is Serine/threonine-protein kinase Chk2 (Homo sapiens) (UniProt O96017). As to conditions: at 0.1 µM.
Sequence of Serine/threonine-protein kinase Chk2 (Homo sapiens) (O96017 whole entry): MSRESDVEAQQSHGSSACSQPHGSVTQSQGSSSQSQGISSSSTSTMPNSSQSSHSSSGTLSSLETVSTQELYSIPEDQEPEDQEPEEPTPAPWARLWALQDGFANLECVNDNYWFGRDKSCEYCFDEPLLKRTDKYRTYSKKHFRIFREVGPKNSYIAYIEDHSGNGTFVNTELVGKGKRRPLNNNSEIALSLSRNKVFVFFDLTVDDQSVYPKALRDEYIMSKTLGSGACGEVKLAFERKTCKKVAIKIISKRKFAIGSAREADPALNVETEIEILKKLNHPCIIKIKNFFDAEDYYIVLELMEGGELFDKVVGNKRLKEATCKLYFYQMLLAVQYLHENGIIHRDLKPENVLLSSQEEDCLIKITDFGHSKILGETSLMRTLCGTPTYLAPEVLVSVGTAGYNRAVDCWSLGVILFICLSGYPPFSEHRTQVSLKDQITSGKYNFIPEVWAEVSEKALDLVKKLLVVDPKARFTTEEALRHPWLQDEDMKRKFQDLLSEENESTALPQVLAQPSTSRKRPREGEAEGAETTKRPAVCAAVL
Assay [19] shares this target. As to conditions: at 1 µM.
The target of assay [20] is Death-associated protein kinase 1 (Homo sapiens) (UniProt P53355). The conditions noted are these: at 0.1 µM.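 Note: reported figure is the mean inhibition of DAPK1.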
Sequence of Death-associated protein kinase 1 (Homo sapiens) (P53355 whole entry, looked up): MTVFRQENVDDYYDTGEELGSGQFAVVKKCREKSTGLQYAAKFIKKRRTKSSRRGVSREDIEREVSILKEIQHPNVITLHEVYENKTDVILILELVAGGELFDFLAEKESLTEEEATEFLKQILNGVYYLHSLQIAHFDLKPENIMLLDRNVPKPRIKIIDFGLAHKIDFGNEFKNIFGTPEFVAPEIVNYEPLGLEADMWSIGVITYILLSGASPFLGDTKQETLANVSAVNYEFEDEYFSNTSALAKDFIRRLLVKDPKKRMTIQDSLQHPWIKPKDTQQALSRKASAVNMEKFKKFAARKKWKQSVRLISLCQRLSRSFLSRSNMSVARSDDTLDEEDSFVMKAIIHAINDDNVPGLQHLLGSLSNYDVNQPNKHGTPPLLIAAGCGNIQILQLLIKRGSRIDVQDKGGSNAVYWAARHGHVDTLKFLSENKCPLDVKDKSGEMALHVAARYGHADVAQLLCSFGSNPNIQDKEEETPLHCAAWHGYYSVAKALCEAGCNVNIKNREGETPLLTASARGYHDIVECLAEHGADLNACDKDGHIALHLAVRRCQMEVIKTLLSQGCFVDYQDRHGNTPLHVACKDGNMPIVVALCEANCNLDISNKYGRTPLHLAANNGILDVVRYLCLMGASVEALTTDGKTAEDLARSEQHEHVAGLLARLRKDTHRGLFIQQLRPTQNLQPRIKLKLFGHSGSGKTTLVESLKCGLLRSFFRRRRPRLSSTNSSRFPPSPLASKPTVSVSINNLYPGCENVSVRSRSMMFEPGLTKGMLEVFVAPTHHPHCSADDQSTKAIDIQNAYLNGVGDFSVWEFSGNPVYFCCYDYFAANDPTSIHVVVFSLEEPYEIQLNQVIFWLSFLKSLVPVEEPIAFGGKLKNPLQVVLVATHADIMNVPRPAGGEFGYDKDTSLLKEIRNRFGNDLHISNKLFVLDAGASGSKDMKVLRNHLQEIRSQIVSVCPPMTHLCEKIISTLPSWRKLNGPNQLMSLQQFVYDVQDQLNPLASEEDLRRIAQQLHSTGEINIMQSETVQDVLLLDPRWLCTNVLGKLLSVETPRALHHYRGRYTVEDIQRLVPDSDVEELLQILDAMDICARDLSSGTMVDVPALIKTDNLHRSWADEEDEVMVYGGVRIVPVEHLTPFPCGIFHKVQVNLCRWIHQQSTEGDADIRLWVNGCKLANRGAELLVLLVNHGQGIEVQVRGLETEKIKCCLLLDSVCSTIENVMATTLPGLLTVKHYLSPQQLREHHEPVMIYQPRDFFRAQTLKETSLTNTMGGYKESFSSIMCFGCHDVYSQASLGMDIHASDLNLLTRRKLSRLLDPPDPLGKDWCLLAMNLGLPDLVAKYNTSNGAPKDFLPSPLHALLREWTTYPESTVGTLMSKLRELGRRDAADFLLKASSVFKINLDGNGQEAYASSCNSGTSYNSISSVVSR

Sequence of 5'-AMP-activated protein kinase catalytic subunit alpha-2 (Homo sapiens) (P54646 whole entry, looked up): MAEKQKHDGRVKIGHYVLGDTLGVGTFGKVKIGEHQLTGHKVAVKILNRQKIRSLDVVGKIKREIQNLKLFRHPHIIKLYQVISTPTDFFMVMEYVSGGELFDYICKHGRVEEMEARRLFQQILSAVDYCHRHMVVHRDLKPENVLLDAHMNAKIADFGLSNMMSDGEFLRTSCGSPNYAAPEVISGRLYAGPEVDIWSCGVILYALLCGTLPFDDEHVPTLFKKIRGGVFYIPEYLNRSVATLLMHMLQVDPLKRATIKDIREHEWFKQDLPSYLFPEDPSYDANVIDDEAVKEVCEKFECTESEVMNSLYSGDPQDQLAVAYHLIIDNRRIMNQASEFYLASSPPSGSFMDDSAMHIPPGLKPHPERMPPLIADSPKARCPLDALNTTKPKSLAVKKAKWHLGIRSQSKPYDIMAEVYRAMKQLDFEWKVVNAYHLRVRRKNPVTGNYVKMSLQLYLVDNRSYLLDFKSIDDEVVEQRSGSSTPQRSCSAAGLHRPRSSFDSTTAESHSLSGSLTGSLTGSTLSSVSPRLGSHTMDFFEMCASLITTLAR
Sequence of Calcium/calmodulin-dependent protein kinase type II subunit delta (Homo sapiens) (Q13557 whole entry): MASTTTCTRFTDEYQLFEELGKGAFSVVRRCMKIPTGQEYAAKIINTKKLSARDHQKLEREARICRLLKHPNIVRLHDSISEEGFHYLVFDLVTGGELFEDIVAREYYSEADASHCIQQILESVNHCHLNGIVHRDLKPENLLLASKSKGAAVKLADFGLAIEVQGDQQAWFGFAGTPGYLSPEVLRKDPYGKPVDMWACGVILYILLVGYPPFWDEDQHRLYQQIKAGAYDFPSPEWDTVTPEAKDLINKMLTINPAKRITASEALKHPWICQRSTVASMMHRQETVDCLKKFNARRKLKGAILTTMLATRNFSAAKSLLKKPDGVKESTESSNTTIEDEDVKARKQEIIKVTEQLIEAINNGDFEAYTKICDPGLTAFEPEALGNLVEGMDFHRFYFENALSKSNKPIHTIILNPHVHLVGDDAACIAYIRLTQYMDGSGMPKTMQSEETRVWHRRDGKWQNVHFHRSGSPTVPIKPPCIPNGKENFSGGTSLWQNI

As for `CCS(=O)(=O)c1ccc(OC)c(Nc2ncc(-c3cccc(-c4ccccc4F)c3)o2)c1`, the inhibition in assay [1] is 1.37%; in assay [2], 1.73%; in assay [3], 2.9%; in assay [4], -0.47%; in assay [5], 0.8%; in [6], 0%. The inhibition in [7] is -0.51%; in assay [8], 0.44%; in [9] it was 0.18%; in assay [10] it was -1.21%; in assay [11] it was 3.98%; in [12] it was 1.21%. For the same compound, the inhibition in [13] was 11.6%; in assay [14], 1.15%; in assay [15], 1.5%; in assay [16], 1.03%; in [17], 2.03%; in [18] it was -0.11%. For the same compound, the inhibition was -0.35% in assay [19] and -0.16% in assay [20].

Regarding `COc1cc(N2CCN(C(C)C)CC2)ccc1Nc1nc(Nc2ccc(F)cc2C(=O)NC[C@@H](O)CO)c2cc[nH]c2n1`, the inhibition was 3.64% in assay [1]; 4.38% in assay [2]; 17.2% in assay [3]; -0.14% in [4]; 1.34% in assay [5]; 2.44% in assay [6]. The inhibition in assay [7] came to 2.82%; in assay [8], 0.93%; in assay [9] it was 11%; in assay [10], 4.06%; in [11], 4.13%; in assay [12] it was 3.45%. Besides, the inhibition was 7.22% in assay [13]; -2.03% in assay [14]; -0.93% in assay [15]; 2.18% in assay [16]; 6.24% in [17]; 17.2% in [18]. Besides, the inhibition in assay [19] came out at 52.4%; in assay [20], 9.94%.

On to `CNC(=O)c1cncc(/C=C/c2c(C)cccc2C)c1`, for which the inhibition in [1] was found to be 0.33%; in [2], 2.16%; in [3], 2.93%; in [4], 1.29%; in assay [5], 5.17%; in [6], 0.83%. Moreover, the inhibition was 5.16% in assay [7]; 1.13% in assay [8]; 0.73% in assay [9]; 2.12% in assay [10]; 3.13% in assay [11]; 1.04% in assay [12]. Further, the inhibition in assay [13] was 1.43%; in assay [14], 2.28%; in [15], 0.99%; in assay [16] it was -0.79%; in [17], 0.19%; in assay [18], -0.74%. Besides, the inhibition is -0.03% in [19] and 0.17% in assay [20].

As to `NC(=O)c1cc(-c2ccc(F)cc2)cc(-c2ccncc2)c1N`, the inhibition is 2.48% in assay [1]; -0.64% in [2]; -1.26% in assay [3]; 0.38% in [4]; -1.89% in [5]; 1.65% in [6]. In addition, the inhibition is 2.63% in assay [7]; -0.61% in assay [8]; 0.29% in assay [9]; 3.47% in [10]; 3.68% in assay [11]; 1.36% in assay [12]. For the same compound, the inhibition worked out at 3.98% in assay [13]; 0.77% in assay [14]; 0.56% in assay [15]; 0.67% in [16]; 0.41% in assay [17]; 3% in assay [18]. Moreover, the values for the inhibition in assay [19] and in [20] were 3.74% and 1.26%, respectively.

Consider `CCS(=O)(=O)c1ccc(OC)c(Nc2ncc(-c3ccccc3Cl)o2)c1`, for which the inhibition in [1] is 2.95%; in assay [2], 2.27%; in [3], 1.46%; in [4] it was -1%; in assay [5] it was -0.58%; in [6] it was 0.64%. The inhibition was -1.12% in assay [7]; 0.68% in assay [8]; 1.43% in [9]; 2.2% in assay [10]; 3.37% in [11]; 1.45% in assay [12]. The inhibition is 1.43% in assay [13]; 2.52% in assay [14]; 0.4% in [15]; 5.3% in [16]; 5.1% in [17]; -1.42% in [18]. Further, the inhibition is -0.76% in [19] and 4.59% in [20].

As for `CN(C)CCCNc1nccc(-c2c(-c3ccc(F)cc3)nn3cc(C(F)(F)F)ccc23)n1`, the inhibition in [1] is 2.79%; in assay [2], -1.31%; in [3], 7.22%; in assay [4] it was 1.29%; in assay [5], 4.81%; in [6], 0.82%. The inhibition in assay [7] was determined as 4.17%; in assay [8] it was 1.56%; in assay [9], 1.39%; in [10] it was 3.05%; in assay [11], 4.26%; in assay [12], 3.65%. The inhibition in [13] was 4.37%; in assay [14], 1.43%; in assay [15], 2.27%; in assay [16] it was -3.07%; in [17], 1.13%; in assay [18] it was 0.82%. In addition, the inhibition in [19] worked out at 0.61%; in assay [20], 0.55%.
